Experimental findings from PubChem BioAssay are described below.

Test [1] in a line: anti-His antibody binders, primary screen, artefact control for SMM control protein annotation, biochemical, small-molecule microarray, 635 nm fluorescence (AID 1128).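 Further: score merges feature fluorescence with signal-to-noise for each printed compound spot.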 Conditions: anti-His Alexa647 antibody binding, higher = more signal.
Test [2] has as its system Human papillomavirus type 1a E7 protein (residues 1-88). Description: HPV1a E7 small-molecule binders, primary screen, biochemical, small-molecule microarray, residues 1-88, 635 nm (AID 1129). Conditions: small-molecule microarray binding, fluorescence 635 nm; higher = more signal.
Test [3] deals with Focal adhesion kinase 1 (Homo sapiens) (UniProt Q05397). Description: small-molecule microarray binders of FAK, primary screen, biochemical, 635/667 nm fluorescence, BSA, DTT (AID 1130).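 Further: composite of spot emission at 667 nm and signal to noise over triplicate slides.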 Conditions: PTK2 binding, 635 nm fluorescence, higher = more signal.
Test [4] deals with Fibrinogen (Alexa647-labelled). Description: fibrinogen binders on compound microarrays, profiling panel, artefact control for SMM control-protein annotation, biochemical, small-molecule microarray, 635/667 nm fluorescence (AID 1131).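 Further: z-score merges 667 nm fluorescence with per-spot signal-to-noise over triplicate slides.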 Conditions: fibrinogen-A647 binding fluorescence, higher = more signal.
Test [5] deals with Follistatin (Homo sapiens) (UniProt P19883). The test is described as follows: follistatin binders on small-molecule microarrays, primary screen, biochemical, small-molecule microarray, 635/667 nm fluorescence (AID 1132). The following applies: FST binding, 635 nm fluorescence, higher = more signal.
For test [6], the target named is Fibroblast growth factor 2 (Homo sapiens) (UniProt P09038). Description: FGF2 binders on small-molecule microarrays, primary screen, biochemical, small-molecule microarray, 635/667 nm fluorescence (AID 1133). Conditions: small-molecule microarray binding, FGF2, fluorescence 635/667; higher = more signal.
Test [7] can be described thus: mitochondrial membrane potential change in A549 cells, profiling panel, cell-based, JC-1 fluorescence, basal, 24 h, 100 nL (AID 1138).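 Further: A549 lung adenocarcinoma cells under basal conditions with no added stimulus; test concentration not given here.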 The following applies: higher = more signal.
A further test has as its system Lefty1. Description: Lefty1 binders on small-molecule microarrays, primary screen, biochemical, small-molecule microarray, 635/667 nm fluorescence (AID 1139). The following applies: small-molecule microarray binding, fluorescence 635/667; higher = more signal.
The test system of test [8] is wheat germ agglutinin (Triticum aestivum), Alexa647-labelled. Description: wheat germ agglutinin binders on compound microarrays, profiling panel, artefact control for SMM control-protein annotation, biochemical, small-molecule microarray, 635/667 nm fluorescence (AID 1140).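 Further: score merges 667 nm feature emission with signal to noise over triplicate slides.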 Conditions: WGA-A647 binding, 635 nm fluorescence, higher = more signal.
The target in test [9] is Luciferin 4-monooxygenase (Photinus pyralis) (UniProt P08659). Description: firefly luciferase enzyme inhibitors, primary screen, biochemical, luminescence, purified enzyme, 2006 set (AID 1141).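 Further: cell-free assay with purified firefly luciferase at 100 ng per well in PBS; test concentration not given here.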 The following applies: SteadyGlo luminescence, 30 min, higher = more signal, called active from +8 up or from −8 down.

SMILES strings stand for the structures. Activity calls are given as the source filed them.

Focal adhesion kinase 1 (Homo sapiens), sequence (Q05397 whole entry, looked up): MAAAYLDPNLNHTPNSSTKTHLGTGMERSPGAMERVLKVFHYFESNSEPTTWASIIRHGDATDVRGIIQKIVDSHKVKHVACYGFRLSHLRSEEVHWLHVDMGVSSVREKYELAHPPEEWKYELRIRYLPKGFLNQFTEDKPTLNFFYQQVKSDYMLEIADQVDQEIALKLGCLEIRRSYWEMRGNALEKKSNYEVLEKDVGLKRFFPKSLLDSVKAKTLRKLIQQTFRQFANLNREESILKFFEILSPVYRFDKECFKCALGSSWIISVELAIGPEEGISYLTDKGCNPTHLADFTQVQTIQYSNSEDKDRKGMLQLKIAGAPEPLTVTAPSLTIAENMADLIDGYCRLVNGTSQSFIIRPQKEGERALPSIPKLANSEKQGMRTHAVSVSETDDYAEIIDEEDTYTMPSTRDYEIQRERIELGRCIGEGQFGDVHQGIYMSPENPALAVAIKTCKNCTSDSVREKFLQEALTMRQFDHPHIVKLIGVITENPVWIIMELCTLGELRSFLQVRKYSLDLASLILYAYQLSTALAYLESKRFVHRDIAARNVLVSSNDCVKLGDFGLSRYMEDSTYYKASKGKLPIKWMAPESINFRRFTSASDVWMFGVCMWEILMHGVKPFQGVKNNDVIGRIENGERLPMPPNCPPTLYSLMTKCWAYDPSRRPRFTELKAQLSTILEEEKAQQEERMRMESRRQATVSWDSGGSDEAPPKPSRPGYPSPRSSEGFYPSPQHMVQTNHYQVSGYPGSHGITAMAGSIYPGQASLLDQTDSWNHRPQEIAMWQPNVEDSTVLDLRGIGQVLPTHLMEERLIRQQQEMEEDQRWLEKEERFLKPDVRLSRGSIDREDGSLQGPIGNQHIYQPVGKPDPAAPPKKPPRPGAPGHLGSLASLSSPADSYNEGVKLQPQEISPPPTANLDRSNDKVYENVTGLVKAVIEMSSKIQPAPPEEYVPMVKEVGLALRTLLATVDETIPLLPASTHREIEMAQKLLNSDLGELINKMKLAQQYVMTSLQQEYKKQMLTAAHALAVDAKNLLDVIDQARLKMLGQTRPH
Follistatin (Homo sapiens), sequence (P19883 whole entry, looked up): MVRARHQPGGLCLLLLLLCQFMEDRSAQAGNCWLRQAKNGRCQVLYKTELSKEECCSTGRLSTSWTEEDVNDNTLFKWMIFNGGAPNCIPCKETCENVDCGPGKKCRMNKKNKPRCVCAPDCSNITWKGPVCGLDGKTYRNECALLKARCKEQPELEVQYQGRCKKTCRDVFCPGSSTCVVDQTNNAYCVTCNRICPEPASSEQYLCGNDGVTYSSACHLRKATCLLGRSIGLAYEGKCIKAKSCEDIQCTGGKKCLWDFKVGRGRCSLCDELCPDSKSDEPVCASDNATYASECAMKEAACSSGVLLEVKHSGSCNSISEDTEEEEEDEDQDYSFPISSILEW
Luciferin 4-monooxygenase (Photinus pyralis), sequence (P08659 whole entry, looked up): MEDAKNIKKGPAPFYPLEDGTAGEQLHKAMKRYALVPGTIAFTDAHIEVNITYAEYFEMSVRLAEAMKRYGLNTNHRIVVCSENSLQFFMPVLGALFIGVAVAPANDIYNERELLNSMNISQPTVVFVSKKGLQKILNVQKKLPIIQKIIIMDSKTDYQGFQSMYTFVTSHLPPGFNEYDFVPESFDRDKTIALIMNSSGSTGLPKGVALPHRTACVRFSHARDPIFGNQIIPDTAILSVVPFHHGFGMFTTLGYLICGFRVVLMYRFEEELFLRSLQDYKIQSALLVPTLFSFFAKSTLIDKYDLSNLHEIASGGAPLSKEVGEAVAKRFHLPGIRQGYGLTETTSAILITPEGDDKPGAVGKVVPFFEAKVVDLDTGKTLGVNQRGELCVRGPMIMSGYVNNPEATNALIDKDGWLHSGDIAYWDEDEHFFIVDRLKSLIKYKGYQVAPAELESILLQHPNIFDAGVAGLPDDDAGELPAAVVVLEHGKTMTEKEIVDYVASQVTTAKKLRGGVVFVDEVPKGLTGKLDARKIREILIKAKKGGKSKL
Fibroblast growth factor 2 (Homo sapiens), sequence (P09038 whole entry, looked up): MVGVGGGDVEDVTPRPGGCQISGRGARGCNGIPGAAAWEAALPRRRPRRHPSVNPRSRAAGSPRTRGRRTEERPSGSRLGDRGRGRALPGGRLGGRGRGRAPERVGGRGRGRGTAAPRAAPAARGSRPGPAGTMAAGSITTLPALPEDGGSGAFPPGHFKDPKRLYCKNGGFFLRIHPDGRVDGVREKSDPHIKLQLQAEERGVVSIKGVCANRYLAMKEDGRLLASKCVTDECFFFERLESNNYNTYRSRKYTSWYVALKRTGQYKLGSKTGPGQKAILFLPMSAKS

Take `C=CCC(OC(C)=O)[C@@H]1[C@@H](N(Cc2ccc(-c3ccccc3)cc2)C(=O)c2cccc3ccccc23)c2cc(OCCCO)ccc2N1C(=O)Cc1ccc(OC)cc1` (stereo not given in full): the composite z-score in test [1] was 0.118; in [2], -0.0598; in test [3], -0.109; in test [4] it was 0.698; in test [5], 0.921; in test [6], 0.285. Further, the composite z-score with Lefty1 came out at 0.0844; in [8], 0.175. Further, the z-score in [7] is 0.508; in test [9], 0.706 (inactive).

Turning to `COc1ccc(C(O)C2C=CC3C(=O)N(C)C(=O)C3N2N(c2ccccc2)c2ccccc2)cc1` (stereo not given), the composite z-score in test [1] stood at 2.06; in [2], 0.906; in test [3] it was 0.167; in test [4], 0.805; in test [5] it was 1.03; in test [6], 0.149. The composite z-score is -0.729 with Lefty1 and 1.28 in [8]. Besides, the values for the z-score in [7] and in [9] were 1.25 and 0.322 (inactive), respectively.

For `COCCOC(=O)N1C(=O)[C@@]2(c3ccccc31)[C@H](C(=O)N1CCN(c3ncccn3)CC1)[C@H]1C(=O)O[C@H](c3ccccc3)[C@H](c3ccccc3)N1[C@@H]2c1ccccc1OCCO`, the composite z-score in [1] amounted to 0.724; in test [2], 1.18; in [3], 0.382; in test [4] it was 0.867; in test [5], 1.15; in [6] it was 0.606. In addition, the composite z-score was found to be 1.02 with Lefty1 and 0.272 in test [8]. Further, the results for the z-score in [7] and in test [9] were -0.531 and -0.0896 (inactive), respectively.

In the case of `CCCN1C(=O)[C@]2(CCC(=O)OC(C)(C)C)N=C(c3ccc(OCCCO)cc3)O[C@@H]2c2ccccc21`, the composite z-score stood at 0.144 in test [1]; 1.01 in test [2]; 0.497 in [3]; 0.496 in test [4]; 1.49 in test [5]; 0.714 in test [6]. The results for the composite z-score (in the test on Lefty1; in [8]) were 0.37 and 0.0961, respectively. Also, the z-score is 0.719 in test [7] and -1.55 (inactive) in test [9].

Turning to `CCCN1C(=O)[C@@]2(c3ccc([N+](=O)[O-])cc3)CC(=O)N(CC34CC5CC(CC(C5)C3)C4)[C@@H]2c2ccc(CO)cc21`, the composite z-score in test [1] is -0.0371; in test [2], -1.01; in test [3] it was 0.195; in test [4], -0.171; in [5], 1.23; in test [6], 1.12. Further, the composite z-score is -0.0689 in the test with Lefty1 and -0.0176 in [8]. Further, the z-score in [7] was -0.284; in test [9] it was -0.366 (inactive).

As for `C=CCC(OC(C)=O)[C@@H]1[C@@H](N(Cc2cccc3ccccc23)C(=O)Cc2ccc(OC)cc2)c2cc(OCCCO)ccc2N1C(=O)c1ccc2ccccc2c1` (stereo not given in full), the composite z-score in test [1] was -0.185; in test [2], -0.322; in test [3], 0.321; in test [4] it was 0.475; in test [5], 0.792; in test [6] it was -0.0926. For the same compound, the composite z-score was found to be 0.143 with Lefty1 and 0.453 in test [8]. Further, the z-score in test [7] is 0.0343; in test [9], 0.851 (inactive).

In the case of `C=CCN1C(=O)[C@@]2(O[C@@H](CCn3cc([C@H](O)c4ccccc4)nn3)[C@H]([Si](C)(C)c3ccc(OC)cc3)[C@H]2C)c2cc(N3C(=O)c4cccc5cccc3c45)ccc21`, the composite z-score is 0.338 in [1]; -0.526 in test [2]; -0.204 in [3]; -0.295 in test [4]; -0.638 in test [5]; -0.722 in test [6]. In addition, the figures for the composite z-score (in the test on Lefty1; in test [8]) were -0.475 and -0.22, respectively. Moreover, the z-score in [7] was 1.36; in test [9], -0.0152 (inactive).

Take `COC(=O)[C@@]1(Cc2ccccc2)[C@H]2c3cc(C(=O)N4CCCC4)n(Cc4ccc(OC)c(OC)c4)c3C[C@H]2CN1C(=O)c1ccccc1`: the composite z-score was 0.682 in [1]; 1.27 in test [2]; 0.916 in test [3]; 1.03 in test [4]; 0.528 in [5]; -0.502 in [6]. For the same compound, the composite z-score in the test on Lefty1 was -0.115; in test [8] it was 0.863. Further, the z-score is 1.99 in test [7] and 2.75 (inactive) in test [9].

Take `C=C(COC)C(=O)CC[C@H](OC(=O)c1cccnc1)c1ccc(OCCO)cc1`: the composite z-score in test [1] is -0.108; in test [2], 0.355; in test [3], -0.172; in test [4], 0.637; in test [5], 1.07; in [6], 0.893. For the same compound, the results for the composite z-score (in the test with Lefty1; in test [8]) were 1.63 and 0.73, respectively. Further, the values for the z-score in test [7] and in test [9] were -0.747 and -2.23 (inactive), respectively.

Turning to `COc1ccc([Si](C)(C)[C@H]2[C@H](CC(=O)N3Cc4ccccc4C[C@H]3CO)O[C@@]3(C(=O)N(C)c4ccccc43)[C@@H]2C)cc1`, the composite z-score in test [1] came to 1.45; in test [2], 1.19; in [3], 0.333; in test [4], 0.945; in test [5] it was 1.52; in test [6] it was 1.24. For the same compound, the composite z-score in the test on Lefty1 amounted to 1.58; in test [8], 0.938. Also, the results for the z-score in [7] and in test [9] were 0.206 and -0.243 (inactive), respectively.

With `O=C1[C@H]2C=C(I)[C@H](C[C@@H]2c2ccccc2)[C@@]12CO2`, the composite z-score in test [1] was 0.214; in test [2], 0.0555; in test [3], -0.142; in test [4], -0.347; in [5] it was 0.742; in test [6] it was 0.111. In addition, the composite z-score in the test with Lefty1 is 0.334; in test [8], -0.1. Besides, the figures for the z-score in [7] and in test [9] were 0.949 and -0.218 (inactive), respectively.

For the compound `C=CCNC(=O)[C@H]1[C@@H]2C(=O)O[C@@H](c3ccccc3)[C@@H](c3ccccc3)N2[C@@H](c2ccccc2OCCO)[C@]12C(=O)N(C(=O)OCCOC)c1ccc(C#Cc3ccc(OC)cc3)cc12`, the composite z-score turned out to be 0.63 in test [1]; 1.19 in test [2]; 0.723 in test [3]; 0.732 in test [4]; 0.406 in [5]; 0.235 in test [6]. Also, the composite z-score with Lefty1 is 0.407; in test [8], 0.924. Moreover, the z-score in test [7] is -0.844; in test [9] it was -1.05 (inactive).

As for `C[C@]1(C(=O)O)c2ccccc2C(=O)N(Cc2cc(F)cc(C(F)(F)F)c2)[C@H]1c1ccc(CO)cc1`, the composite z-score in test [1] stood at 0.201; in test [2], 0.349; in test [3] it was 0.263; in [4], 0.955; in test [5], 0.88; in test [6] it was 0.299. In addition, the composite z-score with Lefty1 was determined as 0.956; in [8] it was 0.0471. The results for the z-score in test [7] and in [9] were -1.06 and 0.759 (inactive), respectively.

For the compound `Cc1ccc(S[C@]2(C(=O)NC(C)C)CC(=O)N(C3CCCCC3)[C@@H]2c2ccc(CO)cc2I)cc1`, the composite z-score is 0.362 in [1]; 1.11 in test [2]; 0.414 in test [3]; 0.703 in test [4]; 1.21 in test [5]; 0.396 in test [6]. Further, the composite z-score in the test on Lefty1 was found to be 0.964; in test [8] it was 0.0189. The z-score in test [7] is 1.04; in test [9], 0.571 (inactive).

`Cc1ccc(S[C@]2(C(=O)NCC(F)(F)F)CC(=O)N(Cc3ccccc3C(F)(F)F)[C@@H]2c2ccc(CO)cc2)cc1`: the composite z-score is -0.344 in test [1]; -0.481 in [2]; -1.09 in [3]; -0.563 in [4]; -1.11 in test [5]; -0.826 in test [6]. Also, the composite z-score in the test on Lefty1 was -1.44; in test [8], -0.564. For the same compound, the z-score in test [7] is -0.144; in [9], 0.714 (inactive).

In the case of `[N-]=[N+]=Nc1ccccc1[C@@H]1OC(c2ccc(OCCCO)cc2)=N[C@]1(Cc1ccccc1)C(=O)NCCN1CCOCC1`, the composite z-score in test [1] was 0.598; in [2], 1.28; in test [3], 0.15; in test [4] it was 0.993; in [5], 0.675; in [6] it was -0.155. For the same compound, the composite z-score with Lefty1 stood at 0.278; in test [8] it was 0.399. The figures for the z-score in test [7] and in test [9] were -0.225 and -5.81 (inactive), respectively.
